Experiments:
Assay in all cases: DAPPL (digital affinity profiling via proximity ligation, sequencing); 10 mM Tris-HCl pH 7.5, 50 mM NaCl, 1 mM DTT, 4% glycerol, room temperature, 30 min; GST-TFs on glutathione beads, 16-mer random dsDNA library, 0.1% formaldehyde crosslink after washing; high values mean tight binding
Conditions in all cases: protein: recombinant; tags: N-terminal GST; dsDNA, one strand shown
ERF = molecular target: T1, ERF (Homo sapiens, UniProt P50548 1-548)
T1 sequence: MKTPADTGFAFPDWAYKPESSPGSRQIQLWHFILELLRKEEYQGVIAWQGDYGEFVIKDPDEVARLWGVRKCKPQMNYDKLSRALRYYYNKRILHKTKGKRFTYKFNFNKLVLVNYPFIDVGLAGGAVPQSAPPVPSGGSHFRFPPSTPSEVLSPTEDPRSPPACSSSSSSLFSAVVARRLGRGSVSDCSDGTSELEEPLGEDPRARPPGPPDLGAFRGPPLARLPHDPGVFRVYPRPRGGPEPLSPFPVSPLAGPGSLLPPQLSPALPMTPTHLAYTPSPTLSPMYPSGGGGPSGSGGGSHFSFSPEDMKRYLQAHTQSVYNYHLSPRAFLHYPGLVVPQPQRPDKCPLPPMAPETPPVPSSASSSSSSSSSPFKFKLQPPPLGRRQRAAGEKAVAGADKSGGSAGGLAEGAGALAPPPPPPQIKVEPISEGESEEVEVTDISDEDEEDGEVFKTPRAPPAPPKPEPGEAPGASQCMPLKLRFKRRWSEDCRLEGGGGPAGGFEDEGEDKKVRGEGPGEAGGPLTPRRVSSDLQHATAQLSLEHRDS
Procedure, shortened: (§1)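 Sequencing on an Illumina NextSeq500 followed washing, crosslinking with 0.1% formaldehyde, proximity ligation (BsaI/T4 ligase, 1 h, 37 °C) and PCR amplification of pools that had been incubated for 30 min at room temperature with 200 nmole of a random double-stranded 16-mer DNA library in Tris/NaCl/DTT/glycerol buffer. Each pool held DNA-barcoded human transcription factors, expressed in yeast as GST fusions and captured on glutathione beads, plus a tag-only sample. Binding signal is a hexamer's read frequency for a factor divided by its frequency in the tag-only sample.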

ETV3L = molecular target: T2, ETV3L (Homo sapiens, UniProt Q6ZN32 1-361)
T2 sequence: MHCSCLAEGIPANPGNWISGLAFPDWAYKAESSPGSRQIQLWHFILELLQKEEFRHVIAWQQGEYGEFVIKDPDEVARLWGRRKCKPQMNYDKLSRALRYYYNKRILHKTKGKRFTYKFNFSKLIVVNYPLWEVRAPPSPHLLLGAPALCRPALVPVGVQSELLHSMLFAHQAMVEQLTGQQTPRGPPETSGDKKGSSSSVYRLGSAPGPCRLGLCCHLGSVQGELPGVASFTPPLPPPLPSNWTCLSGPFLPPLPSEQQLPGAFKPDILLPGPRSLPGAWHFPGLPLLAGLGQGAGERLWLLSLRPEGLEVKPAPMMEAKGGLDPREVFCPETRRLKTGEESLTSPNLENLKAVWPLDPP
Procedure, shortened: as §1

ETS2 = molecular target: T3, ETS2 (Homo sapiens, UniProt P15036 1-469)
T3 sequence: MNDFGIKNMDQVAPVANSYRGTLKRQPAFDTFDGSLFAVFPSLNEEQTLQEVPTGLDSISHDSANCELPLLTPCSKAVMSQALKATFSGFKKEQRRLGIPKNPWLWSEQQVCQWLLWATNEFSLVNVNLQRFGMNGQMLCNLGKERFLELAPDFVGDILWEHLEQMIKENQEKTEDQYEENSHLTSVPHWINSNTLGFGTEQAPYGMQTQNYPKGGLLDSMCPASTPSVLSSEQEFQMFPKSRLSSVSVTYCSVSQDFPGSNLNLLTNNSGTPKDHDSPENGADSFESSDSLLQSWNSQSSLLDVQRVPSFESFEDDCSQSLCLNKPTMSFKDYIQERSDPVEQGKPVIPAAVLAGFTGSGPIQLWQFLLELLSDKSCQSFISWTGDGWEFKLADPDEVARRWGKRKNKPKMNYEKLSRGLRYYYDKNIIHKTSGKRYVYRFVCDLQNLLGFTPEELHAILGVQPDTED
Procedure, shortened: as §1

SPDEF = molecular target: T4, SPDEF (Homo sapiens, UniProt O95238 1-335)
T4 sequence: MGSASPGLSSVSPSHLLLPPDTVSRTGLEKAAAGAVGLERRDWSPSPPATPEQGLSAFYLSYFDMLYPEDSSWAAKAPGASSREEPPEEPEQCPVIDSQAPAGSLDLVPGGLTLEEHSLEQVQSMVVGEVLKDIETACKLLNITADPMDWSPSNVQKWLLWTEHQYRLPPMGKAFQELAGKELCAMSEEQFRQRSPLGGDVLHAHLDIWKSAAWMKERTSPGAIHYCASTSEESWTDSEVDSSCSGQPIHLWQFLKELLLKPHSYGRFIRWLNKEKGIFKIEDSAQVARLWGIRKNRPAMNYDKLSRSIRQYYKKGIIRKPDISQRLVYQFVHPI
Procedure, shortened: as §1

ETV7 = molecular target: T5, ETV7 (Homo sapiens, UniProt Q9Y603 1-341)
T5 sequence: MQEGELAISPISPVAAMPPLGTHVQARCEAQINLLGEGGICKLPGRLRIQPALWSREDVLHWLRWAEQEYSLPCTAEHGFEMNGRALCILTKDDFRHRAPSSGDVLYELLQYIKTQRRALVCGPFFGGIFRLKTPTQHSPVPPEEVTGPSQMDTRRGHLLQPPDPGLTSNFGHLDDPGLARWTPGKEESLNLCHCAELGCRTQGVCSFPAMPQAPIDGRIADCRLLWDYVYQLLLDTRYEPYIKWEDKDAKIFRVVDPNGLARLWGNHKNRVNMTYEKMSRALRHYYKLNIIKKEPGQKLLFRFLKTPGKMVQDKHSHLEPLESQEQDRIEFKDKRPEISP
Procedure, shortened: as §1

ELF5 = molecular target: T6, ELF5 (Homo sapiens, UniProt Q9UKW6-2 1-255)
T6 sequence: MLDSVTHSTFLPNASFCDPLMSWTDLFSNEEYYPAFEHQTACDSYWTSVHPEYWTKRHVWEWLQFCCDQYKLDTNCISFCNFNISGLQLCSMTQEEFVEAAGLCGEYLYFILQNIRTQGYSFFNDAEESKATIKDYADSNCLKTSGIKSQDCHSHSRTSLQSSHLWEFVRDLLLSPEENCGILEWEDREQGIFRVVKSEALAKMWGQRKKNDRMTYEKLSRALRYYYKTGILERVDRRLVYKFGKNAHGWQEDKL
Procedure, shortened: as §1

ETV3 = molecular target: T7, ETV3 (Homo sapiens, UniProt P41162-2 1-143)
T7 sequence: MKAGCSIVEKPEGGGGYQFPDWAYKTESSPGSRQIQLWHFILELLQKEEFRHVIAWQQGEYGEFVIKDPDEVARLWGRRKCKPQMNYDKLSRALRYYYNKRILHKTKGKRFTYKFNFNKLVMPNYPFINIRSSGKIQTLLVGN
Procedure, shortened: as §1

ETV6 = ETV6 (Homo sapiens, UniProt P41212 1-452)
Chain of ETV6 (P41212 whole entry): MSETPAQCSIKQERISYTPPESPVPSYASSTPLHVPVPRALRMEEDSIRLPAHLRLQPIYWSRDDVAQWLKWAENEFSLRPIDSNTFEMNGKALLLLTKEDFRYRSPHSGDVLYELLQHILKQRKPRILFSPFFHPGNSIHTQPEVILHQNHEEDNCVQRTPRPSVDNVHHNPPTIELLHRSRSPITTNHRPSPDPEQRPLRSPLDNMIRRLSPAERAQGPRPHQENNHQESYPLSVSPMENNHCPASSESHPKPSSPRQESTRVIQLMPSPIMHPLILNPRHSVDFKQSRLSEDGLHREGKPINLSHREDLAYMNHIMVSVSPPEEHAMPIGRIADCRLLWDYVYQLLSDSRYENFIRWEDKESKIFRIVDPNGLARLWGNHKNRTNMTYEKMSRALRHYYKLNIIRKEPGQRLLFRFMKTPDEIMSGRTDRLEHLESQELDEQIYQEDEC
Procedure, shortened: as §1

Sequence	binding signal (ERF)	binding signal (ETV3L)	binding signal (ETS2)	binding signal (SPDEF)	binding signal (ETV7)	binding signal (ELF5)	binding signal (ETV3)	binding signal (ETV6)
TCTCCG	1.38 fold enrichment (6-mer frequency, TF over GST control)	1.43 fold enrichment (6-mer frequency, TF over GST control)	1.62 fold enrichment (6-mer frequency, TF over GST control)	1.65 fold enrichment (6-mer frequency, TF over GST control)	1.31 fold enrichment (6-mer frequency, TF over GST control)	1.56 fold enrichment (6-mer frequency, TF over GST control)	1.66 fold enrichment (6-mer frequency, TF over GST control)	1.48 fold enrichment (6-mer frequency, TF over GST control)
CTGTCA	1.17 fold enrichment (6-mer frequency, TF over GST control)	1.22 fold enrichment (6-mer frequency, TF over GST control)	1.14 fold enrichment (6-mer frequency, TF over GST control)	1.06 fold enrichment (6-mer frequency, TF over GST control)	1.12 fold enrichment (6-mer frequency, TF over GST control)	1.14 fold enrichment (6-mer frequency, TF over GST control)	1.09 fold enrichment (6-mer frequency, TF over GST control)	1.1 fold enrichment (6-mer frequency, TF over GST control)
AACACC	1.15 fold enrichment (6-mer frequency, TF over GST control)	1.15 fold enrichment (6-mer frequency, TF over GST control)	1.13 fold enrichment (6-mer frequency, TF over GST control)	1.15 fold enrichment (6-mer frequency, TF over GST control)	1.13 fold enrichment (6-mer frequency, TF over GST control)	1.09 fold enrichment (6-mer frequency, TF over GST control)	1.13 fold enrichment (6-mer frequency, TF over GST control)	1.06 fold enrichment (6-mer frequency, TF over GST control)
CCCCCA	1.06 fold enrichment (6-mer frequency, TF over GST control)	1.21 fold enrichment (6-mer frequency, TF over GST control)	1.19 fold enrichment (6-mer frequency, TF over GST control)	1.22 fold enrichment (6-mer frequency, TF over GST control)	1.11 fold enrichment (6-mer frequency, TF over GST control)	1.24 fold enrichment (6-mer frequency, TF over GST control)	1.3 fold enrichment (6-mer frequency, TF over GST control)	1.19 fold enrichment (6-mer frequency, TF over GST control)
CGAACA	1.17 fold enrichment (6-mer frequency, TF over GST control)	1.13 fold enrichment (6-mer frequency, TF over GST control)	1.22 fold enrichment (6-mer frequency, TF over GST control)	1.1 fold enrichment (6-mer frequency, TF over GST control)	1.2 fold enrichment (6-mer frequency, TF over GST control)	1.05 fold enrichment (6-mer frequency, TF over GST control)	1.15 fold enrichment (6-mer frequency, TF over GST control)	1.19 fold enrichment (6-mer frequency, TF over GST control)
AACTTC	2.22 fold enrichment (6-mer frequency, TF over GST control)	2.51 fold enrichment (6-mer frequency, TF over GST control)	2.63 fold enrichment (6-mer frequency, TF over GST control)	2.21 fold enrichment (6-mer frequency, TF over GST control)	2.3 fold enrichment (6-mer frequency, TF over GST control)	3.55 fold enrichment (6-mer frequency, TF over GST control)	2.57 fold enrichment (6-mer frequency, TF over GST control)	2.76 fold enrichment (6-mer frequency, TF over GST control)
CGTTCC	1.4 fold enrichment (6-mer frequency, TF over GST control)	1.43 fold enrichment (6-mer frequency, TF over GST control)	1.48 fold enrichment (6-mer frequency, TF over GST control)	1.5 fold enrichment (6-mer frequency, TF over GST control)	1.3 fold enrichment (6-mer frequency, TF over GST control)	1.65 fold enrichment (6-mer frequency, TF over GST control)	1.41 fold enrichment (6-mer frequency, TF over GST control)	1.42 fold enrichment (6-mer frequency, TF over GST control)
ACGTTA	1.17 fold enrichment (6-mer frequency, TF over GST control)	1.12 fold enrichment (6-mer frequency, TF over GST control)	1.15 fold enrichment (6-mer frequency, TF over GST control)	1.06 fold enrichment (6-mer frequency, TF over GST control)	1.09 fold enrichment (6-mer frequency, TF over GST control)	1.06 fold enrichment (6-mer frequency, TF over GST control)	1.16 fold enrichment (6-mer frequency, TF over GST control)	1.12 fold enrichment (6-mer frequency, TF over GST control)
GCCTTT	1.29 fold enrichment (6-mer frequency, TF over GST control)	1.27 fold enrichment (6-mer frequency, TF over GST control)	1.14 fold enrichment (6-mer frequency, TF over GST control)	1.15 fold enrichment (6-mer frequency, TF over GST control)	1.18 fold enrichment (6-mer frequency, TF over GST control)	1.3 fold enrichment (6-mer frequency, TF over GST control)	1.33 fold enrichment (6-mer frequency, TF over GST control)	1.38 fold enrichment (6-mer frequency, TF over GST control)
CATATC	1.42 fold enrichment (6-mer frequency, TF over GST control)	1.38 fold enrichment (6-mer frequency, TF over GST control)	1.36 fold enrichment (6-mer frequency, TF over GST control)	1.76 fold enrichment (6-mer frequency, TF over GST control)	1.24 fold enrichment (6-mer frequency, TF over GST control)	1.32 fold enrichment (6-mer frequency, TF over GST control)	1.32 fold enrichment (6-mer frequency, TF over GST control)	1.26 fold enrichment (6-mer frequency, TF over GST control)
TCATTA	1.19 fold enrichment (6-mer frequency, TF over GST control)	1.08 fold enrichment (6-mer frequency, TF over GST control)	1.1 fold enrichment (6-mer frequency, TF over GST control)	1.06 fold enrichment (6-mer frequency, TF over GST control)	1.16 fold enrichment (6-mer frequency, TF over GST control)	1.09 fold enrichment (6-mer frequency, TF over GST control)	1.12 fold enrichment (6-mer frequency, TF over GST control)	1.06 fold enrichment (6-mer frequency, TF over GST control)
TCATCA	1.23 fold enrichment (6-mer frequency, TF over GST control)	1.18 fold enrichment (6-mer frequency, TF over GST control)	1.15 fold enrichment (6-mer frequency, TF over GST control)	1.12 fold enrichment (6-mer frequency, TF over GST control)	1.15 fold enrichment (6-mer frequency, TF over GST control)	1.16 fold enrichment (6-mer frequency, TF over GST control)	1.22 fold enrichment (6-mer frequency, TF over GST control)	1.08 fold enrichment (6-mer frequency, TF over GST control)
CACGCC	1.21 fold enrichment (6-mer frequency, TF over GST control)	1.2 fold enrichment (6-mer frequency, TF over GST control)	1.09 fold enrichment (6-mer frequency, TF over GST control)	1.05 fold enrichment (6-mer frequency, TF over GST control)	1.12 fold enrichment (6-mer frequency, TF over GST control)	1.1 fold enrichment (6-mer frequency, TF over GST control)	1.2 fold enrichment (6-mer frequency, TF over GST control)	1.17 fold enrichment (6-mer frequency, TF over GST control)
TTCACA	1.26 fold enrichment (6-mer frequency, TF over GST control)	1.21 fold enrichment (6-mer frequency, TF over GST control)	1.23 fold enrichment (6-mer frequency, TF over GST control)	1.25 fold enrichment (6-mer frequency, TF over GST control)	1.29 fold enrichment (6-mer frequency, TF over GST control)	1.12 fold enrichment (6-mer frequency, TF over GST control)	1.13 fold enrichment (6-mer frequency, TF over GST control)	1.13 fold enrichment (6-mer frequency, TF over GST control)
